Out of some 48,000 compounds screened, about 13,000 (27%) showed an effect of 50% or more. The list shows a part of the results.
Each compound was assayed on Wolbachia pipientis (assay: Anti-Wolbachia Cell-Based Screen). Conditions: 5 µM.
Format: functional
Design: scale not given: in the data most compounds retested in dose-response had high values

| Compound | Percent Effect [%] |
| --- | --- |
| CCCNc1ncc(CN2C[C@H]3CC[C@@H]2CN(C2CCOCC2)C3)cn1 | 7.731 |
| COc1cc(OC)c(CNC(=O)NCC(=O)N(C)C)c(OC)c1 | -14.89 |
| CC(C)NC(=O)CCNC(=O)Nc1cnn(-c2ccccc2F)c1 | -8.567 |
| CN(C)C(=O)CN1CCC(c2cccc(Cc3ccc(F)cc3)n2)CC1 | 83.25 |
| CC(C)c1n[nH]c(C2CN(C(=O)c3ccnc(C4CC4)n3)CCO2)n1 (centres undefined) | 106.2 |
| Cc1ccccc1CC1(CO)CCCN(c2ncncc2C(C)C)C1 (centres undefined) | 2.064 |
| COc1nc(C)c(C(=O)N2CCc3[nH]nc(C4CCCC4)c3C2)s1 | -0.6209 |
| O=C(CCN1CCOC(C(F)(F)F)C1)NCc1ccc(Cl)cc1 (centres undefined) | -10.12 |
| CCN(CC)CC(=O)NCc1cccnc1-n1cnc2ccccc21 | -2.03 |
| CS(=O)(=O)NCCCSCc1cccc2cccnc12 | -10.2 |
| Cc1nn(-c2ccccc2)c(C)c1CNC(=O)NC1CC(=O)N(C)C1 (centres undefined) | 1.592 |
| O=C(c1cc2c(s1)CCC2)N1CCC(c2ccncc2)CC1 | 202.7 |
| CC(C)c1ncc(CN2CCCC2c2[nH]ncc2C(=O)N(C)C)cn1 (centres undefined) | 138.1 |
| CC(C)C(=O)N1CCC2(CC1)NC(=O)c1ccccc12.Cl | -14.83 |
| Cc1cccc2nc(CSCc3nnnn3C(C)C)cn12 | -17.34 |
| c1ccc(-c2nc3c(c(NCc4n[nH]c5c4CCC5)n2)CCNC3)cc1 | -30.21 |
| O=C(c1cnccn1)N1CC(S(=O)(=O)c2ccc(Cl)cc2)C1 | 115.9 |
| Cc1cc(N2CCN(Cc3ccccc3)CC(O)C2)nc(N)n1 (centres undefined) | 4.027 |
| CC(C)(C)NC[C@@H]1CCC[C@@H]2CN(Cc3csnn3)C[C@@H]21.O=C(O)C(F)(F)F.O=C(O)C(F)(F)F | 1.989 |
| Cc1nccn1-c1ccc(=O)n(CCNC(=O)c2cccs2)n1 | 125.6 |
| O=C(Cc1ccccc1)C1CCCN(Cc2cncn2C2CCCC2)C1 (centres undefined) | -39.33 |
| CC(CO)N1CCN(C(=O)OC(C)(C)C)CC1 (centres undefined) | -0.0103 |
| CN(C)CCOCc1nnc2n1CCN(Cc1ccoc1)CC2.O=C(O)C(F)(F)F.O=C(O)C(F)(F)F | 88.27 |
| CCCC(=O)NCC(=O)NC(c1ccc(Cl)cc1)C(F)(F)F (centres undefined) | -4.192 |
| CN1CCCC2(CCN(c3cc(C(F)(F)F)nc(N(C)C)n3)C2)C1=O (centres undefined) | 7.307 |

| Compound | Percent Effect [%] |
| --- | --- |
| COc1ccccc1C1CNC(=O)c2nc(-c3c(C)n[nH]c3C)[nH]c2C1 (centres undefined) | -21.26 |
| Cc1cc(NC(=O)CNC2CCCN(c3cccnn3)C2)on1 (centres undefined) | 92.8 |
| Cc1ccsc1C1CCCCCN1Cc1cn(C)nc1C (centres undefined) | 87.45 |
| CC(C)N1CCC(CC(=O)NCCc2cc(O)ncn2)CC1 | -16.23 |
| OC1(CN2CCCC2)COCCN(c2noc(-c3ccccc3)n2)C1 (centres undefined) | -20.3 |
| Cc1ccccc1C(=O)NC[C@@H]1CCN(C(=O)C2(O)CCCC2)C[C@H]1O | -6.733 |
| CN(C)C(C(=O)NC1(CO)CCCC1)c1ccc(F)cc1 (centres undefined) | -4.7 |
| CN1CCN(CC2CC2)C(=O)c2cnc(N3CCC(CO)CC3)nc21 | 85.31 |
| CCc1ncc(CNC2CC(=O)N(CCc3cccc(Cl)c3)C2)cn1 (centres undefined) | -5.676 |
| CNC(=O)c1ccc(CN(C)C(=O)Nc2nnc(C(C)C)s2)cc1 | 109.8 |
| Cc1cc(CN(C2CC2)C(C)C(C)C)no1 (centres undefined) | 5.492 |
| CN(C)C(=O)CN1CCC2(CCCN(Cc3ccsc3)C2)C1=O (centres undefined) | -8.794 |
| Cc1noc(C)c1CN(C)C(=O)NC1CCN(C2CC2)CC1 | -39.67 |
| Cn1cc(CNCCC(=O)NCc2ccccc2)c(-c2cccnc2)n1 | -3.655 |
| CC(C)Cn1ncc2cc(C(=O)N(C)CCc3ccccc3)cnc21 | 7.152 |
| CC(C)c1nccn1C(C)C(=O)NCc1noc(Cc2cccs2)n1 (centres undefined) | 8.731 |
| CS(=O)(=O)N1CCOCC12CCN(c1nncs1)CC2 | 4.354 |
| CN1CCCN(C(=O)c2cc3c(s2)CCN3C(=O)c2ccccc2)CC1 | -3.728 |
| N#Cc1c(N)nc2c(c1-c1cnc(N3CCCC3)nc1)COCC2 | 84.51 |
| CC(Cc1ccco1)NC(=O)CSc1nnc[nH]1 (centres undefined) | -0.3206 |
| O=C1CCc2cc(NC(=O)N3CCCN(Cc4cccs4)CC3)ccc21 | 4.237 |
| Cl.O=C(c1ccnc(C2CCNCC2)c1)N1CCCC1 | 87.63 |
| CS(=O)(=O)N1CCC(C(=O)N2CCC(Cn3cccn3)CC2)CC1 | -10.97 |
| NC(=O)c1cccc(OCCC(=O)NC2CCc3c(F)cccc32)c1 (centres undefined) | 3.003 |
| Cc1cccc(CCNC(=O)CCS(=O)(=O)C2CCCC2)c1 | 1.788 |

| Compound | Percent Effect [%] |
| --- | --- |
| Cc1ccc(C(=O)NCCCN(C)S(C)(=O)=O)cc1-n1cccc1 | 108.6 |
| NCC(=O)N1CCC(c2cncc(Oc3cccnc3)n2)CC1 | 115.4 |
| Cc1noc(C)c1CN1CCN(C(=O)CCn2cncn2)CC1 | -2.995 |
| CC(=O)c1ccc(C(=O)NCC2Cc3ccccc3O2)s1 (centres undefined) | -26.22 |
| Cc1csc(N2CCN(C(=O)c3cc(Cl)c[nH]3)CC2)n1 | -16.71 |
| CC(C)c1nc(C2CCCN2C(=O)CN(C)Cc2ccccc2)no1 (centres undefined) | -1.303 |
| COc1ccccc1CN(Cc1cccs1)S(=O)(=O)N(C)C(C)C | -8.287 |
| CC(C)(C#N)CCCS(=O)(=O)c1nccn1-c1cccc(F)c1 | -8.679 |
| COCCN(C)CCN1CC2(CCN(C3CCCNC3)CC2)OC1=O (centres undefined) | -6.573 |
| CCc1nccc(CN2CCCC(CNC(=O)c3occc3C)C2)n1 (centres undefined) | 4.372 |
| Cc1cc(C)n(C2CCCN(C(=O)CN(C)C3CC3)C2)n1 (centres undefined) | -13.37 |
| Cc1ccc(CN2CCC3(C2)C(=O)N(CC2CC2)c2ccccc23)s1.O=C(O)C(F)(F)F (centres undefined) | 106.7 |
| CCn1nnnc1-c1cccc(NC(N)=O)c1 | 11.47 |
| O=C(c1cncc(Br)c1)N1CCCc2c(F)cc(F)cc21 | -4.9 |
| COc1ccc(OC)c(CN(C)c2ncc(S(N)(=O)=O)s2)c1 | -0.04358 |
| CNC(=O)c1cccc(CNC2CCSc3c(Cl)cccc32)c1 (centres undefined) | -5.902 |
| Cc1nccn1CCC1CCCCN1Cc1ccc(N(C)C)nc1 (centres undefined) | 13.8 |
| Cc1nc(COc2ccc(OCC(N)=O)cc2)oc1C | 23.22 |
| Cc1nc(NC(=O)N2CCCC(C(C)(C)O)C2)nn1C (centres undefined) | 7.598 |
| CCCc1ccc(CN2CCN(C(=O)CC(C)C)[C@@H]3CS(=O)(=O)C[C@@H]32)o1 | -2.422 |
| COCC(=O)N[C@H](C)c1c(-c2ccc(OC)cc2)noc1C(=O)O | -10.1 |
| COc1ncccc1CN1Cc2nccn2CC(CN2CCCC2)C1 (centres undefined) | 87.46 |
| CC(=O)N1CCN2C[C@H](CO)[C@@H](c3ccccc3)[C@H]2C1 | 95.75 |
| CNC(=O)c1ccc(CNCc2ccc(SC)c(OC)c2)cc1 | -3.705 |
| O=C(NCC1CC1)[C@@H]1CCO[C@@H]2CCN(Cc3ccc(F)cc3)C[C@H]21.O=C(O)C(F)(F)F | -1.927 |

| Compound | Percent Effect [%] |
| --- | --- |
| Cn1ccc(CN2CCC(OCc3ccccc3)CC2)cc1=O | 85.88 |
| Cn1cc(C(=O)N2CC[C@@H]3[C@@H]2CCN3Cc2cccc(C#N)c2)cn1.O=C(O)C(F)(F)F | -1.669 |
| Cc1cc(C2CCCN(C(=O)CN3CCN(C)CC3)C2)n[nH]1 (centres undefined) | 0.3099 |
| CC(C)(C(=O)NCCS(N)(=O)=O)c1cccc(Br)c1 | -14.63 |
| O=C(O)C(F)(F)F.O=C(O)[C@]12CCCN(Cc3ccco3)C[C@H]1CN(c1ncccn1)C2 | 0.3269 |
| Cc1nnc(CCNC(=O)c2coc(CN3CCOCC3)c2)s1 | -3.668 |
| O=S(=O)(c1cc(F)ccc1F)n1cc(Cl)cn1 | 95.85 |
| c1ccc(CCN2CCCC(Cn3ccnc3)C2)cc1 (centres undefined) | -0.01768 |
| Cc1nc(CN2CCCC(CCNS(C)(=O)=O)C2)c[nH]1 (centres undefined) | -5.765 |
| CCCN1CCC(N2CCC(Cn3cc(CC(C)O)nn3)CC2)CC1 (centres undefined) | -21.76 |
| CC/C=C(/C)C(=O)N1CCN(C2=NCC(C)S2)CC1 (centres undefined) | -1.897 |
| CNc1nc2c(c(C(=O)N3CCCC3)n1)CN(C(=O)C1CCCC1)CC2 | 99.86 |
| CCS(=O)(=O)NC[C@]12COC[C@H]1CN(CCc1ccccc1)C2.O=C(O)C(F)(F)F | -14.92 |
| CCc1nccn1C1CCCN(C(=O)Cc2ccc(OC)c(F)c2)C1 (centres undefined) | -2.667 |
| CCN(C(=O)c1cccc2c1OCO2)c1ccc(Br)cn1 | -0.9868 |
| COc1ccc(NC(=O)C2CC(=O)N(C)C2)cn1 (centres undefined) | 112.1 |
| COc1cccc2c1OCC(Cc1cnc(N)c(C)c1)C2 (centres undefined) | 43.69 |
| Cc1cc(CCC(=O)N2CC[C@H](O)C2)ccc1Br | 2.583 |
| CN(Cc1ccco1)C(=O)CN1CCCC1c1cccs1 (centres undefined) | -12.25 |
| COc1ccnc(N2CCN(C(=O)Cc3csc(C)n3)CC2)n1 | 124.6 |
| COCCN(Cc1ccsc1)C(=O)c1c(C)cc(C)[nH]c1=O | -10.51 |
| Cn1cnnc1S(=O)(=O)Cc1cc(Cl)c2c(c1)OCO2 | -6.914 |
| Cc1nc(N(C)C2CCCCC2)ncc1C(C)NC(=O)c1cccnc1 (centres undefined) | 7.363 |
| CC(O)CN1CCN(Cc2nnc(C3CC3)o2)CC1 (centres undefined) | 3.93 |

Source: ChEMBL document CHEMBL3988442, “University of Dundee, Small-Polar-MMV Screening Library” (2021)
